# Assay outcomes (PubChem)
# Only some compounds are listed: those with a hit (about 1.6% of all), similar ones and a draw of the others.
# KCNQ2 enhance = enhances the rat KCNQ2 potassium channel; O88943; CHO-K1 KCNQ2, FluxOR thallium flux fluorescence; active compounds read high; B-score at 10 µM; actives 0.54% (n = 310,000);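 active means fluorescence ratio B-score at least 3 SD of library B-scores, with initial fluorescence B-score within 3 of them, cut at about 5.3 in these data; same plate scores as AID 2156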;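 further: B-score of peak minus minimum over baseline fluorescence ratio after K+ and Tl+ stimulus; positive B-score means potentiation of KCNQ2 with more thallium influx and brighter signal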
# KCNQ2 block = blocks the rat KCNQ2 potassium channel. CHO-K1 KCNQ2, FluxOR thallium flux, 20 min; active compounds read low. AID 2156. B-score at 10 µM. actives 1.1% (n = 310,000). O88943;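 active means fluorescence ratio B-score at most minus 3 library SDs, with starting brightness B-score within 2 library SDs, cut at about -5.5 in these data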
# KCNQ2 block conf = rat KCNQ2 channel inhibition, confirmatory screen; shares compounds with KCNQ2 block; KCNQ2-expressing cells, thallium flux; active compounds read low; activity change, negative = inhibition, % at 10 µM; actives 57% (n = 1,000);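 further: 0% = vehicle wells and values are ratio percent relative to vehicle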
# KCNQ1 spec = selectivity of KCNQ2 inhibitors against human KCNQ1. AID 493026. actives 15% (n = 1,000). KCNQ1-expressing cells, FluxOR thallium flux fluorescence; active compounds read low. shares compounds with KCNQ2 block. activity change, negative = inhibition, % at 10 µM;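 active means activity change at least 3 SD of negative controls below their mean in both duplicate wells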;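 further: CHO cells stably transfected with KCNQ1 and depolarized by potassium stimulus; peak minus minimum fluorescence over baseline after thallium addition; 0% = vehicle negative control and -100% = blank without thallium stimulus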
# Target sequence (P51787 whole entry, looked up): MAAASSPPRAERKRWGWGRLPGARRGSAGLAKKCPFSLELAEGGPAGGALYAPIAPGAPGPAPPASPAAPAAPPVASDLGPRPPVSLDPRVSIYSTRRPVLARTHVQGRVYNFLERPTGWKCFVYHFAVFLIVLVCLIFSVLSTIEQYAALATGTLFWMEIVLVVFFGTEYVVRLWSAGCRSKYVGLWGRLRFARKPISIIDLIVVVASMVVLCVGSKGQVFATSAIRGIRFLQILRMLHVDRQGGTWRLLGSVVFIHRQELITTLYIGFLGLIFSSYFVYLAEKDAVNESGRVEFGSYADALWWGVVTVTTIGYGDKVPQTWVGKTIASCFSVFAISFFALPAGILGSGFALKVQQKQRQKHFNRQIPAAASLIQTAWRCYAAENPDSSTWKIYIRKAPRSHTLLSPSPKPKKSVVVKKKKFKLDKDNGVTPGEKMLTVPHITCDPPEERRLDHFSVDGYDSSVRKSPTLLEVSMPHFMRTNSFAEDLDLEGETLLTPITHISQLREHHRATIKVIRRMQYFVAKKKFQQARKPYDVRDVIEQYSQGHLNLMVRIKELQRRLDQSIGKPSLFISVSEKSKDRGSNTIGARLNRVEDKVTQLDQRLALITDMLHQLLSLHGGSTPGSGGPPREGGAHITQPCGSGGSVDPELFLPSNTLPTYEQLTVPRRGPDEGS
# CHO parental ctr = counter-screen for KCNQ2 inhibitors: effect in parental CHO cells; activity change, % at 10 µM; shares compounds with KCNQ2 block; thallium flux counter-screen; active compounds read low; actives 14% (n = 1,000);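 further: 0% = vehicle negative controls with stimulus buffer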
# KCNQ2 patch conf = rat KCNQ2 inhibition confirmed by electrophysiology; KCNQ2-expressing cells, automated patch clamp current; shares compounds with KCNQ2 block; actives 49% (n = 550); calls only at 10 µM
# * hit, by the source's call; i = inactive; x = no result shown; + = active, no number. Unless noted, how the calls were made is not given here.
SMILES,KCNQ2 enhance,KCNQ2 block,others
CCc1ccc(NC(=O)CCNC(=O)N2C[C@H]3C[C@@H](C2)c2cccc(=O)n2C3)cc1,0.01,i,
CC(C)(O)[C@@H]1[C@H]2OC(=O)[C@@H]1[C@]1(O)C[C@H]3O[C@]34C(=O)O[C@H]2[C@]14C (tested in a mixture with another compound),x,i,
COc1cc(O)c(C(=O)O)c(-c2cc(O)c(O)cc2C)c1,x,i,
CN(C)C(=S)SSC(=S)N(C)C,-10,-10*,KCNQ2 block conf=i;KCNQ1 spec=i;CHO parental ctr=i
Cc1ccc(N2C(=O)NC(=O)C3(Cc4ccccc4N4CCN(c5ccccc5)CC43)C2=O)cc1 (centres undefined),-7.1,-7.1*,
C[n+]1c(-c2ccccc2)cc(-c2ccc(Cl)cc2)cc1-c1ccccc1,1,i,
Cc1cc(C)nc(NS(=O)(=O)c2ccc(N=Cc3c(O)n(C)c(=O)n(C)c3=O)cc2)n1,x,i,
CC(=O)Nc1ccccc1C(=O)OCc1ccc(F)cc1,x,i,
CN1CCC(N(C)c2nc(-c3ccc([N+](=O)[O-])cc3)nc3ccccc23)CC1,-6,-6*,
C=C(C)[C@@]12OC3(c4ccccc4)O[C@@H]1C1[C@@H]4O[C@]4(CO)[C@@H](O)[C@]4(O)C(=O)C(C)=C[C@H]4[C@@]1(O3)[C@H](C)[C@H]2OC(=O)/C=C/C=C/c1ccccc1 (some centres undefined),x,i,
CN[C@H]1C[C@H]2O[C@@](C)([C@H]1OC)n1c3ccccc3c3c4c(c5c6ccccc6n2c5c31)C(=O)NC4,9.3*,i,
CN1CCCN(c2ccc([N+](=O)[O-])nc2)CC1,0.67,i,
CCOC(=O)CCCCCNC(=O)c1c(O)[nH]c(=O)[nH]c1=O,0.03,i,
FC(F)(F)c1ccc2c(c1)N(CCCN1CCN(CCCl)CC1)c1ccccc1S2,-7,-7*,KCNQ2 block conf=-32%*;KCNQ1 spec=i;CHO parental ctr=i;KCNQ2 patch conf=i
Cc1ccc(NP(=O)(Nc2ccc(C)cc2)Oc2ccccc2)cc1,-7.1,-7.1*,KCNQ2 block conf=-31%*;KCNQ1 spec=i;CHO parental ctr=i;KCNQ2 patch conf=+
COc1cc(C)c(-c2nc(CN3C[C@@H]4C[C@@H](C3)c3cccc(=O)n3C4)c(C)o2)cc1C,-5.8,-5.8*,
C[C@@]12N[C@@H](Cc3ccccc31)c1ccccc12,x,i,
COc1ccc(CCNCc2ccccc2F)cc1OC,1.9,i,
CC(C)n1c(=O)c(C=Nc2cccc([N+](=O)[O-])c2)c(O)n(CCc2ccccc2)c1=O,-6.7,-6.7*,
CC(C)c1cc(Br)c(NC(=O)Nc2cccnc2)c(Br)c1,2.8,i,
COc1cc(CC(C)N)c(OC)cc1I (centres undefined),0.68,i,
CCCCn1c(=O)c(C(=O)NC(C)c2ccccc2)c(O)c2ccccc21 (centres undefined),-12,-12*,KCNQ2 block conf=i;KCNQ1 spec=i;CHO parental ctr=i
S=C(NC1CCCCC1)N1CCC(c2cnc[nH]2)CC1,0.02,i,
N=C1SCC(=O)N1Cc1ccccc1,1.3,i,
CC(O)(CS(=O)(=O)c1ccccc1)C(=O)Nc1cccc(C(F)(F)F)c1 (centres undefined),0.27,i,
SMILES,KCNQ2 enhance,KCNQ2 block,others
COc1ccc(/C=C/C(=O)NC(=S)N2C[C@H]3C[C@H](C2)c2cccc(=O)n2C3)cc1OC,0.06,i,
Cc1ccc(-c2cc(-c3ccc(C)cc3)[n+](C)o2)cc1,x,i,
Oc1ccccc1CN(CCc1ccccc1)Cc1ccccc1,-6,-6*,
O=c1[nH]c(=O)n(-c2cccc3ccccc23)c(O)c1/C=N/N1CCCCCC1,x,i,
CCOc1ccc(NC2=NCCCS2)cc1,1.4,i,
Cc1cc(C(=O)CS(=O)(=O)c2ccccc2)cc(C)c1OC(=O)N(C)C,1.1,i,
O=C(/C=C/c1ccccc1)NCCc1cnc[nH]1,x,i,
O=C(Nc1cccc2ccccc12)c1nn(C23CC4CC(CC(C4)C2)C3)cc1Br,-8,-8*,KCNQ2 block conf=-26%*;KCNQ1 spec=i;CHO parental ctr=i;KCNQ2 patch conf=i
CCN1C[C@]2(COC)CC[C@H](O)[C@@]34C5C[C@@H]6[C@@H](OC)C[C@@](O)(C5[C@H]6O)[C@](O)([C@@H](OC)C23)[C@@H]14 (some centres undefined),1.2,i,
CC/C=C/CC(=O)N[C@@H](c1ccccc1)[C@@H](O)C(=O)O[C@H]1C[C@@]2(O)[C@@H](OC(=O)c3ccccc3)C3[C@](C)(C(=O)[C@H](OC(C)=O)C(=C1C)C2(C)C)[C@@H](O)C[C@H]1OC[C@@]31OC(C)=O (some centres undefined),-5.6,-5.6*,
Cc1cc(C)n(-c2ccc(NN=C(C#N)C#N)cc2)n1,x,i,
COCc1cc(OC(=O)N(C)C)nc(-c2ccccc2)n1,x,i,
O=C(Cn1ncc2c3ccccc3n(Cc3ccccc3F)c2c1=O)N1CCC2(CC1)OCCO2,16*,i,
CC(=O)c1ccc(-c2ccccc2)cc1,0.72,i,
CCN(CC)P(=O)(/C=C(\Cl)c1ccccc1)/C=C(\Cl)c1ccccc1,-5.9,-5.9*,
COc1cc(CN2CC3CC(C2)c2cccc(=O)n2C3)cc(OC)c1OC (centres undefined),0.5,i,
COc1ccc(CCNCc2ccccc2)cc1,1.3,i,
O=P(Nc1cccc(Cl)c1)(Oc1ccccc1)Oc1ccccc1,-5.6,-5.6*,
CCOc1cccc(C2NCc3ccccc3-n3cccc32)c1O (centres undefined),-6.8,-6.8*,
CN1C(=O)C(O)N=C(c2ccccc2)c2ccccc21 (centres undefined),x,i,
COC(=O)C1=C(c2cc3ccccc3s2)C[C@@H]2CC[C@H]1N2C(=O)N1CCOCC1,0.42,i,
Cn1c(O)c(C(=Nc2ccc(F)cc2)c2ccccc2Cl)c(=O)n(C)c1=O,x,i,
Cc1ccc2c(c1)C1CN(C)CCC1N2C(=O)COc1ccc(S(=O)(=O)N2CCOCC2)cc1 (centres undefined),1.4,i,
O=[N+]([O-])c1ccc(-[n+]2c(-c3ccccc3)cc(-c3ccccc3)cc2-c2ccccc2)cc1,0.04,i,
Cc1ccc(-c2cc(-c3ccc(C)cc3)[n+](-c3ccc(C(=O)O)cc3)c(-c3ccc(C)cc3)c2)cc1,0.83,i,
CCC1(CC)C(=O)N(Cc2ccccc2)C(=O)N(Cc2ccccc2)C1=O,-8.2,-8.2*,KCNQ2 block conf=i;KCNQ1 spec=i;CHO parental ctr=i
Cc1ccsc1C(=O)C1CCCN(Cc2cnc(N3CCOCC3)s2)C1 (centres undefined),0.68,i,
